Screens deposited in PubChem BioAssay by several laboratories.
RN4220 kill – S. aureus RN4220 growth inhibition | AID 1259311 | actives 0.33% (n = 330,000) | OD600, 16 h | inhibition, % (no concentration beside the values); in the data active = inhibition above about 85%
ugtP null kill – kills S. aureus RN4220 lacking UgtP. actives 0.54% (n = 330,000). growth inhibition, % (concentration not given with the values). AID 1259309. S. aureus RN4220 ugtP deletion, OD600 growth, 16 h; in the data active = growth inhibition above about 68%
SSB-PriA inh – blocks PriA binding to SSB C-terminal tail | AlphaScreen SSBct-PriA binding, biotinylated peptide | inhibition, % at 33 µM | actives 0.6% (n = 430,000); in the data active = inhibition mostly above about 37%, no sharp cut-off; inactive = mostly below about 20%
Large screens that a line does not name were inactive; ! = not active in a repeat. Hits are enriched below; roughly 1% of the tested compounds scored in any of these assays.

CC(C)CNS(=O)(=O)c1ccc2nc(NC(=O)c3ccccc3Cl)sc2c1	SSB-PriA inh 41.0 (no result: RN4220 kill, ugtP null kill)
COc1ccc(-c2csc(NC(=O)/C=C/c3cccs3)n2)cc1OC	none (no result: RN4220 kill, ugtP null kill)
Cc1ccc(NC(=O)C2=C(c3ccccc3)S(=O)(=O)CCS2(=O)=O)cc1	ugtP null kill 100.2
O=C(Cn1cnc2ccccc21)N1CCC(Oc2cnccn2)C1 (stereo not drawn)	none (no result: RN4220 kill, ugtP null kill)
COC(=O)c1ccc2c(=O)n(CCC(=O)NCc3ccc(C)cc3)c(=S)[nH]c2c1	none (no result: RN4220 kill, ugtP null kill)
O=C(NCCCn1ccnc1)c1cc2n(n1)CCCO2	SSB-PriA inh 34.0 (no result: RN4220 kill, ugtP null kill)
COc1ccc(NC(=S)Nc2cccc3ccccc23)cc1OC	SSB-PriA inh 42.6
Cc1nn(-c2ccccc2)c(Cl)c1/C=C1\SC(=S)NC1=O	RN4220 kill 100.0, ugtP null kill 99.4
O=C(CSc1ccc(-c2ccccc2)nn1)N1CCCc2ccccc21	none
O=C(Cc1cccc2ccccc12)N/N=C/c1ccc(Sc2cccc3cccnc23)o1	none (no result: RN4220 kill, ugtP null kill)
CCc1ccc(NC(=O)c2cnn3ccccc23)cc1	none
O=C1C=C(Nc2ccccc2)C(=O)N1c1ccccc1C(F)(F)F	none (no result: RN4220 kill, ugtP null kill)
Cc1onc(-c2ccccc2Cl)c1C(=O)Nc1nnc(C2CC(=O)N(c3ccccc3)C2)o1 (stereo not drawn)	none (no result: RN4220 kill, ugtP null kill)
O=C(C=Cc1ccccc1)c1cc(Br)ccc1O	none
O=C(Nc1ccc(Cl)cc1C(=O)c1ccccc1Cl)c1ccc(Cl)cc1Cl	none (no result: RN4220 kill, ugtP null kill)
O=C(NN=Cc1cc(Cl)ccc1O)c1cccnc1	none (no result: RN4220 kill, ugtP null kill)
O=S(=O)(CCCOc1ccc2c(c1)OCO2)NCc1ccc(F)cc1	none (no result: RN4220 kill, ugtP null kill)
O=C(NCc1ccc(F)cc1)c1cnn2ccccc12	SSB-PriA inh 104.2
O=C(NCc1cccnc1-c1cccs1)c1cnn(-c2ccccc2)n1	none (no result: RN4220 kill, ugtP null kill)
O=C1C=C(Nc2ccccc2O)c2ccccc2C1=O	none
COCCCNC(=S)NN=Cc1ccc(O)cc1	none
CCOC(=O)CSc1ncc(-c2ccc(Br)cc2)n1Cc1ccco1	none (no result: RN4220 kill, ugtP null kill)
CN1CCN(c2ccc(C(=O)c3ccc(Br)cc3)cc2[N+](=O)[O-])CC1	SSB-PriA inh 43.3
CCCN1CCCc2cc(CCNC(=O)c3c(F)cccc3F)ccc21	SSB-PriA inh 54 (no result: RN4220 kill, ugtP null kill)
Cc1ccc2c(c1)c1c(n2CC(O)CNC2CCCCC2)CCCC1 (stereo not drawn)	none
COc1ccc(Cl)cc1C(=O)NCC(c1cccs1)N1CCc2ccccc21 (stereo not drawn)	none (no result: RN4220 kill, ugtP null kill)
COC1(CNS(=O)(=O)/C=C/c2ccccc2)Cc2ccccc2C1	none (no result: RN4220 kill, ugtP null kill)
Cn1cc(-c2cccs2)nc1CCNC(=O)C1CCC1	none (no result: RN4220 kill, ugtP null kill)
N#Cc1nc(COc2ccc(Br)cc2)oc1N1CCCCC1	SSB-PriA inh 104.2 (no result: RN4220 kill, ugtP null kill)
COc1cc(Cn2cc(CC(=O)NCc3ccc4c(c3)OCO4)c3ccccc32)cc(OC)c1	none (no result: RN4220 kill, ugtP null kill)
COc1ccc(OC)c2sc(NNC(=O)c3ccc(S(=O)(=O)N(C)C)cc3)nc12	SSB-PriA inh 42.0 (no result: RN4220 kill, ugtP null kill)
O=C(CCN1C(=O)/C(=C/c2ccccc2Cl)SC1=S)Nc1ccccn1	none
c1ccc(Nc2nc(-c3ccccc3)nc3ccccc23)cc1	none
CC1CN(S(=O)(=O)c2ccc(C(=O)Nc3nnc(-c4ccc5c(c4)CCCC5)o3)cc2)CC(C)O1 (stereo not drawn)	RN4220 kill 99, ugtP null kill 99
O=C(NCc1ccc([C@@H](O)c2cccs2)s1)c1ccc(Br)o1	none (no result: RN4220 kill, ugtP null kill)
Cc1ccc(-c2nc(C#N)c(N3CCC(C)CC3)o2)cc1	none
CCCCN1C(=O)CCc2cc(NC(=O)Cc3cccc4ccccc34)ccc21	none (no result: RN4220 kill, ugtP null kill)
CCOc1ccc(-c2nc(C#N)c(N3CCN(C)CC3)o2)cc1	none
O=C(NC(CO)C(O)c1ccc([N+](=O)[O-])cc1)C(Cl)Cl (stereo not drawn)	RN4220 kill 89.1, ugtP null kill 95.5
CCOC(=O)c1sc(NC(=S)NC(=O)c2ccccc2Cl)c(C(=O)OCC)c1C	none
O=C(NN=Cc1cc(Cl)ccc1O)c1ccncc1	SSB-PriA inh 67
CNc1ccc2oc(C[C@H]3O[C@@]4(CC[C@H]3C)O[C@H]([C@H](C)C(=O)c3ccc[nH]3)[C@H](C)C[C@H]4C)nc2c1C(=O)O	none (no result: RN4220 kill, ugtP null kill)
Cc1noc(C)c1CCC(=O)NC1CCC(Oc2ccccn2)CC1 (stereo not drawn)	none (no result: RN4220 kill, ugtP null kill)
O=C(NCC1CCN(c2nc3ccccc3s2)CC1)C(=O)Nc1ccc2c(c1)OCO2	none (no result: RN4220 kill, ugtP null kill)
O=C(NC(CO)Cc1ccc([N+](=O)[O-])cc1)C(Cl)Cl (stereo not drawn)	RN4220 kill 94.4, ugtP null kill 99.1
